PubChem BioAssay

Each molecule was assayed against PEG-3 (UniProt Q6IN02) (assay: inhibition of PEG-3 promoter-driven reporter – cell-based, HeLa, luciferase, CREF/GAPDH counter-screen panel, dose response (AID 624167)). Conditions: CREF/GAPDH counter-screens; HeLa PEG-Prom luciferase reporter, overnight, run 2, dose range 1, at 100 µM (top of the series) unless noted.
Sequence of PEG-3 (Q6IN02 whole entry, looked up): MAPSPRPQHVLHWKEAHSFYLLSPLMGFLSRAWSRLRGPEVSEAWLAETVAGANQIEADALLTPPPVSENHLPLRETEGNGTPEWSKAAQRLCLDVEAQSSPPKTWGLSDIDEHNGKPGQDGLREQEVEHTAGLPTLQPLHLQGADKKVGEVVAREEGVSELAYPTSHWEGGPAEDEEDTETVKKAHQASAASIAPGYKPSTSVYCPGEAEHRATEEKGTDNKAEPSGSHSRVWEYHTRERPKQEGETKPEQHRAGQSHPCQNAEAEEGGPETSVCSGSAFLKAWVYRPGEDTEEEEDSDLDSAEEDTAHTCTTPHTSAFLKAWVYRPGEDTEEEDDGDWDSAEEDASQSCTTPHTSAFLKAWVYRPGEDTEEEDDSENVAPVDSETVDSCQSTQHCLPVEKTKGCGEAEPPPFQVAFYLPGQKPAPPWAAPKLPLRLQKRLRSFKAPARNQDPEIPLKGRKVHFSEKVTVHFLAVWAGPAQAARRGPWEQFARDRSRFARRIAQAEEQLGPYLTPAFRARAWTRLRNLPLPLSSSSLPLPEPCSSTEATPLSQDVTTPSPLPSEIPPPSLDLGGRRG
Molecule `COc1ccc(C2c3ccc4ccccc4c3Oc3ncn(CCO)c(=N)c32)cc1OC` (stereo not given) has an inhibition of 101%. Molecule `Cc1ccc(S(=O)(=O)N(C)C)cc1NC(=O)c1cncc(Br)c1` has an inhibition of 83.7%. In the case of `CCN(CC)CCN1CCN(c2cncc(-c3ccc4ccccc4c3)n2)CC1`, the inhibition is reported as 102%. `O=C(Nc1cccc(S(=O)(=O)N2CCOCC2)c1)c1ccc2c(=O)n3c(nc2c1)CCCCC3` gave an inhibition of 98%. For `CC(C)n1nc(C(=O)Oc2cc(Cl)ccc2Cl)c2ccccc2c1=O`, the inhibition was 97.5%. With `CC(=O)c1ccc(Nc2nc(C(N)Cc3ccc(Cl)cc3)cs2)cc1` (stereo not given) the inhibition was 98.2%. `Cc1ccc2[nH]c3c(c2c1)CCCC3NC(=O)CCl` (stereo not given) showed an inhibition of 96.5%. For `CCCc1nc2oc3c(NCCCN(C)C)ncnc3c2c2c1CCCC2`, the inhibition was 101%. For `COc1ccccc1NC(=O)c1cc(-c2cc(OC)c(OC)c(OC)c2)nc2ccccc12`, the inhibition was 50.1% [run 2, dose range 1, at 50 µM]. `CCCn1c(=N)n(CC(=O)c2ccc(Cl)cc2)c2ccccc21` showed an inhibition of 100%. In the case of `Cc1nn(-c2ccccc2)c2c1C(c1ccc([N+](=O)[O-])cc1)N1C(=N2)C(=O)Nc2ccccc21` (stereo not given), the inhibition is reported as 2.44%. `COc1cc(CNC(C)(C)CO)cc(Br)c1OCc1ccc(Cl)cc1` gave an inhibition of 98.9%. With `CCN(c1ccccc1)S(=O)(=O)c1ccc(C(=O)N(CCCN(C)C)c2nc3cc4c(cc3s2)OCO4)cc1` the inhibition was 99%. Molecule `COc1ccc(CNCCC(c2ccccc2)c2ccc(OC(C)C)cc2)cc1OC` (stereo not given) has an inhibition of 102%. Molecule `COCCn1c(C)cc(C(=O)CSc2nnc3ccccn23)c1C` has an inhibition of 94.2%. `CCOc1cc(/C=N/Nc2nc(-c3cccc(S(=O)(=O)N4CCCC4)c3)cs2)ccc1O` was tested, and the inhibition was 95.5%. In the case of `Cn1nnnc1Sc1ncnc2scc(-c3ccc4c(c3)OCO4)c12`, the inhibition is reported as 97.4%. Molecule `CCOC(=O)c1sc2nc(CSc3ccccc3)nc(N3CCCN(C)CC3)c2c1C` has an inhibition of 99%. Molecule `CCN(CC)CCn1c2ccccc2c2cnc(N)c(C#N)c21` has an inhibition of 102%. In the case of `CSc1ccc2c(c1)C(N1CCN(C)CC1)Cc1ccccc1S2` (stereo not given), the inhibition is reported as 98.9%. `COc1ccc2c(c1OC)C(=O)N1c3ccccc3C(=O)N(c3ccccc3F)C21` (stereo not given) was tested, and the inhibition was 68.7%. With `CC(=O)c1cccc(NC(=O)c2cccc3c(-c4cccnc4)coc23)c1` the inhibition was 47%. With `COc1ccc(-c2cc(-c3ccc(F)cc3)nc(N3CCN(C)CC3)n2)cc1` the inhibition was 101%. In the case of `COc1ccc(-c2ccc3[nH]c4c(c3c2)CCN2C[C@@H]([C@H](C)O)[C@@H](N(C)C(=O)Nc3cc(Cl)cc(Cl)c3)C[C@@H]42)cc1`, the inhibition is reported as 96.5%. In the case of `Cc1ccc(-c2nnc(N3CCN(c4ccccn4)CC3)c3ccccc23)cc1`, the inhibition is reported as 101%. For `CCC(C)Sc1ccc(-c2nc3ccccn3c2NCc2ccccc2)cc1OC` (stereo not given), the inhibition was 89.4%. `Cc1nc2c(OCc3ccc(OC(F)F)cc3)cccn2c1N(C)C(=O)CCC1CCCC1` gave an inhibition of 99.7%. With `CNCC[C@H](Oc1cccc2ccccc12)c1cccs1` the inhibition was 98.8%. For `COc1ccccc1N1CCN(C(=O)c2sc3ncnc(N4CCN(c5ccccn5)CC4)c3c2C)CC1`, the inhibition was 93.5%. In the case of `CN(C)CCCNc1ncnc2oc(-c3ccccc3)c(-c3ccccc3)c12`, the inhibition is reported as 101%. For `CC1=NN(c2cccc(C(=O)O)c2)C(=O)/C1=C\C=C/c1ccccc1`, the inhibition was 99.5% [run 2, dose range 1, at 50 µM]. `COc1ccc(NC(=O)N(C)[C@H]2C[C@H]3c4[nH]c5ccc(-c6cccc(C)c6)cc5c4CCN3C[C@H]2[C@H](C)O)cc1` showed an inhibition of 97.1%. In the case of `CCN1CCN(Cc2c(O)ccc3c2O/C(=C\C=C\c2ccccc2)C3=O)CC1`, the inhibition is reported as 101%. In the case of `Cc1ccccc1NC(=O)Nc1nc(C(N)C2CCCCC2)cs1` (stereo not given), the inhibition is reported as 99.7%. `COc1ccc(-c2cc(C(=O)N3CCN(c4ccccc4F)CC3)c3ccccc3n2)c(OC)c1` gave an inhibition of 47.4%. Molecule `N=c1c2c(-c3ccccc3)c(-c3ccccc3)n(Cc3ccccc3)c2ncn1CCO` has an inhibition of 97.6%. Molecule `Cc1ccc2[nH]c(=O)c(C3C(C#N)=C(N)Oc4c3ccc3cccnc43)cc2c1` (stereo not given) has an inhibition of 98.6%. `O=C1CCC2S/C(=C/Nc3ccc(C(F)(F)F)cc3)C(=O)N12` (stereo not given) showed an inhibition of 85.3%. `COc1ccc(CCNC(=O)C(=O)NCC2CCCN2S(=O)(=O)c2ccccc2)cc1OC` (stereo not given) was tested, and the inhibition was 81.7%. `CN(CCOc1ccc(Cl)cc1)C(=O)c1cc(-c2ccco2)nc2ccccc12` was tested, and the inhibition was 96.2%.
